# Laboratory results: PubChem BioAssay (NCI)
# About 83,000 compounds went through this panel and 20% of them were active in at least one assay; those are over-represented in the sample as a whole.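 Step 1: grow cells in 96-well plates. Step 2: add test compound at a single concentration. Step 3: incubate 48 h. Step 4: record percent growth.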 A number with no mark means an inactive call. The source made the active and inactive calls. How the source made its calls: active means growth percent below 10; inactive means the rest.
# System: COLO 205 colon
# Assay: NCI-60 one-dose screen, 48 h (100 = growth as untreated, 0 = no growth, -100 = all killed)
# Conditions: 10 µM unless noted
row,SMILES,growth
1,c1ccc2c(c1)oc1cc3sccc3nc12,109%
2,CC1=C(C(=O)OCC2CCN(C(=O)OC(C)(C)C)CC2)[C@H](c2cccc(C#N)c2)C2=C(CC(C)(C)CC2=O)N1,50.9%
3,O=C(c1nc2ccccc2[nH]1)C1C(c2ccc([N+](=O)[O-])cc2)C2CC3CCCCC3N2[C@@]12C(=O)Nc1cc(Cl)ccc12 (some centres undefined),22.2%
4,Nc1ccn(C2O[C@H](CO)[C@@H](O)[C@H]2O)c(=O)n1 (some centres undefined),110%
5,Nc1ccc(-n2c(=O)oc3ccc(Cl)cc3c2=O)c(Cl)c1,-27.4% (active)
6,CC1=C(C(=O)OCC2CCN(C(=O)OC(C)(C)C)CC2)[C@@H](c2cccc(C#N)c2)C2=C(CC(C)(C)CC2=O)N1,38.6%
7,N#Cc1c(N)nc2c(c1N)C(c1ccc(F)cc1)c1ccc(N)cc1O2 (centres undefined),124%
8,COc1ccc(Cn2c(Br)c3c(c2-c2cc(OC)c(OC)c(OC)c2)CCc2sc(NC(=O)c4ccc(OC)cc4)nc2-3)cc1,107%
9,O=c1cc(NC2CCN(CCCc3ccccc3)CC2)c2cc(Cl)ccc2o1,-98.4% (active)
10,Brc1ccc(Oc2ccc(Nc3ncnc4onc(-c5ccccc5)c34)cc2)cc1,112%
11,NNC(=O)CNC(=O)Nc1n[nH]c(=S)s1,107%
12,COc1ccc(Cn2c(Br)c3c(c2-c2cc(OC)c(OC)c(OC)c2)CCc2sc(NC(C)=O)nc2-3)cc1,20.8%
13,COc1ccc(/C=C2\NC(=O)NC2=O)cc1O,117%
14,Cc1cc2c(c(C)c1Cl)C(=O)/C(=C/c1ccco1)O2,113%
